Results on 77 compounds are retold here after PubChem BioAssay AID602195 (The Scripps Research Institute Molecular Screening Center, 2012).

Screen size: about 1,600 compounds; about 430 (27%) were called active. No stated cut-off is given here; in the data, active means inhibition above about 29%; inactive means the rest. These entries were drawn from the full list.

Chain of Melanocortin receptor 4 (Homo sapiens) (P32245 whole entry, looked up): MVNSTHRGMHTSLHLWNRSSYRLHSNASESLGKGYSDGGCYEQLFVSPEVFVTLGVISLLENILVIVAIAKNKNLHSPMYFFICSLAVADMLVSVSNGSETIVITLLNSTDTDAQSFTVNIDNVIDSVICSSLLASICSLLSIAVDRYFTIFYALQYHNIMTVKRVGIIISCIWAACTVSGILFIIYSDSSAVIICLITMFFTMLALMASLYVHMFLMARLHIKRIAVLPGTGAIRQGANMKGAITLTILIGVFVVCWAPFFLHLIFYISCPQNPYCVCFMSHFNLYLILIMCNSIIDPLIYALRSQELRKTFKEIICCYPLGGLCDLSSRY

The experiment concerns the target Melanocortin receptor 4 (Homo sapiens) (UniProt P32245). Description: blockers of MC4R cAMP signaling – cell-based, TR-FRET, confirmation (AID 602195).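 Further: 0% = agonist stimulated wells alone and 100% = agonist stimulated wells plus saturating reference antagonist.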 The settings on record: MC4R-expressing cells, MTII-stimulated cAMP, at 6.5 µM, stronger effect = higher value.
A word on the inhibition: it is the drop in the measured response relative to a control, in per cent. Turning to `O=C(COC(=O)Cn1cnc2ccccc2c1=O)NCC12CC3CC(CC(C3)C1)C2`, the inhibition is 30.5% (active).

`Cc1ccc(C(C(=O)NCC2CCCO2)N(C(=O)c2snc(C(N)=O)c2N)c2ccc(C(C)C)cc2)o1` (configuration not stated): the inhibition is 10.5% (inactive).

Consider `COc1ccc(CCNC(=O)COC(=O)c2cnc(Cl)c(Cl)c2)cc1`, for which the inhibition is 36.7% (active).

For `O=C(NCCc1c[nH]c2ccccc12)c1cccc(Br)c1`, the inhibition was 3.64% (inactive).

Turning to `O=C(COC(=O)c1c2c(nc3ccccc13)CCCC2)c1ccc(Br)s1`, the inhibition is 13.6% (inactive).

As to `CC(C)(C)OC(=O)N1CCC(NC(=O)c2[nH]cnc2C(=O)N[C@@H](Cc2ccccc2)C(=O)OCc2ccccc2)CC1`, the inhibition was 55.3% (active).

In the case of `Cc1ccc(NC(=O)c2c(NC(=O)CCC(=O)O)sc3c2CCCCC3)cc1`, the inhibition is 1.41% (inactive).

For the compound `O=C(OCC(=O)N1CCCCCC1)c1cnc(Cl)c(Cl)c1`, the inhibition is 35.9% (active).

Regarding `Cc1ccc(Sc2ccc(NC(=O)c3ccc(F)cc3)cc2C#N)cc1`, the inhibition was 24.9% (inactive).

Take `CCOC(=O)c1cc(C)nc(S(C)(=O)=O)c1C#N`: the inhibition was 29.6% (active).

With `COCCCNC(=O)/C(C#N)=C/c1c(N2CCCCCC2)nc2ccccn2c1=O`, the inhibition was 11.9% (inactive).

Take `Cc1ccc(NS(=O)(=O)c2ccc(C)c(NC(=O)COc3ccc4ccccc4c3)c2)c(C)c1`: the inhibition was 0.85% (inactive).

For the compound `CCOc1ccc(Nc2nc(Cl)nc(N3CCN(c4ccc(OC)cc4)CC3)n2)cc1`, the inhibition is 33.7% (active).

`N#C/C=C1\Sc2ccccc2C(=O)N1CC(=O)N1CCN(S(=O)(=O)c2ccccc2)CC1`: the inhibition was 3.29% (inactive).

With `O=C(Nc1nccs1)c1cc(S(=O)(=O)N2CCOCC2)c(Cl)cc1Cl`, the inhibition was 38.2% (active).

For the compound `COc1ccc(CCNC(=O)c2cnc(Cl)c(Cl)c2)cc1`, the inhibition is 35.6% (active).

As to `CC(NS(=O)(=O)c1ccc(Br)cc1)C(=O)NCC1CCCO1` (configuration not stated), the inhibition was 0.92% (inactive).

Regarding `Cc1c(CCC(=O)O)c(=O)oc2cc(OCc3ccc(Br)cc3)ccc12`, the inhibition is -0.06% (inactive).

Consider `O=C(NC1=CC(=O)c2ccccc2C1=O)c1ccccc1`, for which the inhibition is 15.8% (inactive).

As for `Cc1ccc(OCC(=O)Nc2ccc(NC(=O)c3cccs3)cc2)c(C)c1`, the inhibition is -16.5% (inactive).

On to `CCCCOC(=O)CNc1nnc(SCC(=O)OCC)[nH]c1=O`, for which the inhibition was 44.4% (active).

`Cc1cccc(OCC(O)Cn2c(N3CCCCC3)nc3c2c(=O)[nH]c(=O)n3C)c1` (configuration not stated): the inhibition is -4.42% (inactive).

Regarding `CCCC(C(=O)n1nc(C)cc1C)C(NS(=O)(=O)c1ccc(C)cc1)c1ccccc1` (configuration not stated), the inhibition was 13.1% (inactive).

`O=C(NCC1CCN(Cc2ccccc2Cl)CC1)Nc1cccc(Cl)c1`: the inhibition is -1.08% (inactive).

With `Cc1nnc(N/N=C/C2CC=CCC2)[nH]c1=O` (configuration not stated), the inhibition was 2.83% (inactive).

In the case of `COc1ccc(Cl)cc1-c1cc(C(=O)Nc2cc(OC)c(OC)c(OC)c2)[nH]n1`, the inhibition is -21.1% (inactive).

As for `CCOC(=O)c1c(NC(=O)CCl)sc(C(=O)N(CC)CC)c1C`, the inhibition is 44.7% (active).

Regarding `Cc1c(Cl)cccc1NC(=O)[C@@]1(CC(=O)O)CC(/C=C/c2ccccc2)=NO1`, the inhibition is -4.9% (inactive).

Take `CC(C)Oc1ccc(/C=C(\NC(=O)/C=C/c2ccco2)C(=O)NCCc2nc3ccccc3[nH]2)cc1`: the inhibition was -6.84% (inactive).

On to `Cc1ccc(-c2nnc(CN3CCN(C)CC3)o2)cc1`, for which the inhibition was 7.87% (inactive).

For `COc1ccc(-c2nc3n(c(=O)c2C#N)CCS3)c(OC)c1`, the inhibition is -26.2% (inactive).

In the case of `CN(C)C(CNC(=O)CCCOc1ccccc1)c1ccco1` (configuration not stated), the inhibition was -4.52% (inactive).

For the compound `CN(CC(=O)NCCc1ccccn1)S(=O)(=O)c1ccc(Cl)cc1`, the inhibition is -19.7% (inactive).

Turning to `O=C(c1ccc2c(c1)N(Cc1ccc(F)cc1)C(=O)c1ccccc1S2(=O)=O)N1CCN(c2ccccn2)CC1`, the inhibition was -2.23% (inactive).

For the compound `Cc1ccc(S(=O)(=O)CCC(=O)OCC(=O)N(C)Cc2ccccc2)cc1`, the inhibition was 7.91% (inactive).

Take `COc1ccc(Oc2c(Cl)cnn(-c3ccccc3)c2=O)cc1`: the inhibition is 72.2% (active).

For the compound `O=C(Cn1nnc2ccccc2c1=O)Nc1cc(C(F)(F)F)ccc1N1CCOCC1`, the inhibition is -7.03% (inactive).

On to `Cc1ccc(S(=O)(=O)N(C)CC(=O)OCC(=O)Nc2ccccc2)cc1`, for which the inhibition is 38.5% (active).

For the compound `Cc1ccc(C)c(S(=O)(=O)N2CCN(CC(=O)Nc3ccc([N+](=O)[O-])cc3)CC2)c1`, the inhibition was -6.36% (inactive).

Consider `CCOC(=O)C(C)n1cnc2sc(C)c(C)c2c1=O` (configuration not stated), for which the inhibition is 5.44% (inactive).

Consider `Cc1ccc(NC(=O)COC(=O)CNC(=O)c2ccc(Cl)cc2Cl)cc1S(=O)(=O)N1CCOCC1`, for which the inhibition was 13.7% (inactive).

As to `COc1ccc(-n2nc(C(=O)Nc3cc(OC)c(OC)c(OC)c3)c3ccccc3c2=O)c(OC)c1`, the inhibition is 3.92% (inactive).

With `CC(C)Oc1c(Br)cc(Br)cc1/C=N/NC(N)=S`, the inhibition was 25.2% (inactive).

Regarding `CC(=O)N1CCN(S(=O)(=O)c2c(F)cc(F)c(Cl)c2F)CC1`, the inhibition was 45.1% (active).

For the compound `C=Cn1c(C(=O)O)ccc1-c1ccc(OC)cc1`, the inhibition was -8.3% (inactive).

For `COc1ccc(C(C[N+](=O)[O-])n2nc(C)cc2C)cc1` (configuration not stated), the inhibition was -13.7% (inactive).

Take `O=C(Nc1ccc(F)c([N+](=O)[O-])c1)C1CC(=O)N(Cc2ccccc2)C1` (configuration not stated): the inhibition was 42.5% (active).

As for `COc1ccc(C(C)C)cc1S(=O)(=O)Nc1ncn[nH]1`, the inhibition is 5.25% (inactive).

In the case of `Cc1nc2ccccc2c(=O)n1NC(=O)c1ccc(Cl)c([N+](=O)[O-])c1`, the inhibition was 44.2% (active).

For the compound `COc1ccc(/C=N/OCC(=O)N(Cc2ccccc2)c2ccccc2C(=O)O)cc1`, the inhibition was 1.15% (inactive).

As for `Cc1ccc(CSc2nnc(-c3cnccn3)n2C)cc1`, the inhibition was 10.6% (inactive).

As for `COC(=O)[C@H](Cc1ccccc1)NC(=O)[C@@H]1C[C@H]1[C@@H](NC(=O)OCc1ccccc1)c1ccccc1`, the inhibition was 62.1% (active).

Consider `CSc1nnc(NC(=O)c2nc(S(=O)(=O)Cc3ccc(C)cc3)ncc2Cl)s1`, for which the inhibition is 48.5% (active).

`N#Cc1c(-c2cccs2)nc(SCC(=O)c2ccc(Br)cc2)[nH]c1=O`: the inhibition is 19.2% (inactive).

As to `COc1cccc(OC)c1C(=O)Nc1c(C(=O)N2CCN(c3ccccn3)CC2)oc2ccccc12`, the inhibition is -8.35% (inactive).

`Cc1ccccc1-c1n[nH]c(=S)n1/N=C/c1ccc(-c2ccccc2Br)o1`: the inhibition is 0.08% (inactive).

For the compound `COc1ccc(-c2n[nH]c(C)c2-c2ccccc2OC)c(O)c1`, the inhibition was 0.3% (inactive).

As to `CCN(CC(=O)NCCCN1CCOCC1)S(=O)(=O)c1cc(Cl)ccc1Cl`, the inhibition is -1% (inactive).

For `COc1ccc2oc(N)c(C=O)c(=O)c2c1`, the inhibition was -15.9% (inactive).

For the compound `O=C(O)CCn1cc(/C=C/C(=O)c2ccc(Cl)cc2)c(-c2cccc(Br)c2)n1`, the inhibition is 13.2% (inactive).

With `O=S(=O)(NCc1ccco1)c1cnc(Cl)c(Cl)c1`, the inhibition was 54.2% (active).

`CC1(C)C(c2cccs2)=[N+]([O-])C2(CCCCC2=O)N1O` (configuration not stated): the inhibition is -17.8% (inactive).

Turning to `O=C1/C(=C\c2ccc([N+](=O)[O-])cc2)CS(=O)(=O)C/C1=C/c1ccc([N+](=O)[O-])cc1`, the inhibition was 31.9% (active).

With `COc1ccccc1N(CC(=O)N/N=C(\C)c1ccccc1O)S(=O)(=O)c1ccc(C)cc1`, the inhibition was 11.1% (inactive).

For the compound `CCOC(=O)CSc1nc(N2CCOCC2)c2c(c1C#N)CC(C(C)C)OC2` (configuration not stated), the inhibition is 8.67% (inactive).

On to `Cc1ccc(NC(=O)C(C)OC(=O)Cc2c[nH]c3ccccc23)cc1S(=O)(=O)N1CCOCC1` (configuration not stated), for which the inhibition was 5.56% (inactive).

On to `CCOC(=O)c1c(-c2ccccc2)oc2cc(Br)c(O)c(C=O)c12`, for which the inhibition is 68.6% (active).

On to `O=C(COC(=O)[C@H](Cc1ccccc1)NC(=O)c1cccs1)Nc1cc(F)ccc1F`, for which the inhibition is 14.7% (inactive).

Regarding `O=C(CSc1nc2ccc(Nc3nc(N4CCOCC4)nc(N4CCOCC4)n3)cc2s1)NCc1ccco1`, the inhibition is -2.81% (inactive).

For the compound `COC(=O)c1sc(-c2ccc(C(C)(C)C)cc2)cc1NC(=O)/C=C/C(=O)O`, the inhibition was -6.9% (inactive).

Turning to `O=C(Nc1nnc(Cc2ccc(Cl)cc2)s1)c1cccnc1`, the inhibition was -6.82% (inactive).

As for `CC1(C)Cc2ccccc2-c2[nH]c(=S)[nH]c(=O)c21`, the inhibition was 36.1% (active).

Take `Cc1ccc(S(=O)(=O)N(C)CC(=O)OCC(=O)N2CC(=O)Nc3ccccc32)cc1`: the inhibition was 16.8% (inactive).

Turning to `C#Cc1cc(N2CCN(C(=O)c3ccoc3)CC2)n2nc(-c3cccc(Cl)c3)cc2n1`, the inhibition was 36.4% (active).

As to `O=C(Nc1ccccc1Cl)/C(Cl)=C(\Cl)S(=O)c1ccccc1` (configuration not stated), the inhibition was -8.38% (inactive).

As for `COc1ccc2sc(-c3ccc(S(C)(=O)=O)cc3)c(-c3ccc(C(N)=O)cc3)c2c1`, the inhibition was 27.4% (inactive).

Consider `CC(=O)Nc1ccc(Sc2ccccc2C(=O)N2CCCC2)cn1`, for which the inhibition was -13.6% (inactive).
